# Measured values published in PubChem BioAssay (EPA / NIEHS).
# Where “and” joins values, the source holds several entries; their conditions need not be identical. Equal values may be shown once. Inconclusive results are not listed. Calls of active or inactive are those of the source. How the source made its calls, unless noted: active means hit-call score of the fitted dose curve at least 0.9, where 1 is the maximum; inconclusive means response in the unintended direction; inactive means score below 0.9.
# How the values were obtained:
# [1] = molecular target: Estrogen receptor beta (Homo sapiens) (UniProt Q92731); assay: ATG_hERb_XSP2: Attagene TRANS-FACTORIAL Multi-Species (XSP2) HepG2 Assay for human Estrogen Receptor (ERb) (AID 2283813);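 further: actives raise reporter mRNA above DMSO so AC50 reflects agonist induction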
# In short: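 Transient TRANS reporter system in HepG2: after 24 h of chemical, RNA is reverse-transcribed, reporter cDNA amplified, FAM-labelled and sized by capillary electrophoresis. Induction of the human ERb-Gal4 reporter is measured relative to DMSO.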
# [2] = molecular target: GAL4 Transcription Factor (Internal Marker), GAL4 (gene 855828) (UniProt P04386); assay: ATG_GAL4_XSP2: Attagene TRANS-FACTORIAL Multi-Species (XSP2) HepG2 Assay for GAL4 Transcription Factor (Internal Marker) (AID 2283814);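 further: GAL4 reporter mRNA background control in MRTU transfected cells not a receptor target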
# In short: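 Background-control readout: gain-of-signal fitted against DMSO. After 24 h exposure of transfected HepG2 (MRTU, GAL4-UAS reporters; 3 nM 6-alpha-fluorotestosterone, 1.5 nM norgestrel present), transcripts quantified by RT-PCR and capillary electrophoresis fluorescence.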
# [3] = molecular target: zebrafish Estrogen Receptor (ER1), esr1 (gene 259252) (UniProt P57717); assay: ATG_zfER1_XSP2: Attagene TRANS-FACTORIAL Multi-Species (XSP2) HepG2 Assay for zebrafish Estrogen Receptor (ER1) (AID 2283816)
# In short: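 After 24 h compound exposure, RNA from transfected HepG2 cells was reverse-transcribed and reporter transcripts resolved by capillary electrophoresis. The TRANS format reads exogenous zebrafish ER1-Gal4 chimera activity on GAL4-UAS elements; gain of signal against DMSO.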
# [4] = molecular target: chicken Estrogen Receptor (ERa), ESR1 (gene 396099) (UniProt P06212); assay: ATG_chERa_XSP2: Attagene TRANS-FACTORIAL Multi-Species (XSP2) HepG2 Assay for chicken Estrogen Receptor (ERa) (AID 2283817);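 further: actives raise reporter signal above DMSO so AC50 reflects ER activation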
# In short: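 Readout: fluorescent reporter-transcript fragments resolved by capillary electrophoresis after RT-PCR and HpaI cut. Chicken ERa-Gal4 fusion in transiently transfected HepG2, dosed for 24 h; activity taken as increase over DMSO baseline.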
# [5] = test system: zebrafish Estrogen Receptor (ER2a), gene 317734; assay: ATG_zfER2a_XSP2: Attagene TRANS-FACTORIAL Multi-Species (XSP2) HepG2 Assay for zebrafish Estrogen Receptor (ER2a) (AID 2283818);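 further: hits raise reporter mRNA so AC50 reflects activation of zebrafish ER2a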
# In short: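 Multiplexed trans-reporter readout: RT-PCR then capillary electrophoresis of reporter transcripts after 24 h compound treatment. Human HepG2 carries transfected zebrafish ER2a-Gal4 chimera; 3 nM 6-alpha-fluorotestosterone plus 1.5 nM norgestrel present. Induction scored against DMSO.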
# [6] = test system: frog Estrogen Receptor (ER), gene 398734; assay: ATG_frER1_XSP2: Attagene TRANS-FACTORIAL Multi-Species (XSP2) HepG2 Assay for frog Estrogen Receptor (ER) (AID 2283821);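 further: hits raise reporter mRNA above DMSO baseline so potency means agonist or activator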
# In short: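 Reporter mRNA induction, detected as fluorescence after RT-PCR and capillary electrophoresis, is the endpoint; activity is fitted upward against DMSO. Cells are human liver HepG2 carrying transfected NR-Gal4 chimeras with GAL4-UAS-driven reporters, harvested 24 h post-dosing.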
# [7] = test system: zebrafish Estrogen Receptor (ER2b), gene 317733; assay: ATG_zfER2b_XSP2: Attagene TRANS-FACTORIAL Multi-Species (XSP2) HepG2 Assay for zebrafish Estrogen Receptor (ER2b) (AID 2283823);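 further: fitted upward as reporter gain over DMSO so potency reflects activation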
# In short: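 Transcriptional induction measured as reporter mRNA (RT-PCR, fluorescent capillary electrophoresis) in transiently transfected HepG2 cells after 24 h dosing; DMSO served as negative control and baseline.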
# [8] = test system: frog Estrogen Receptor (ER2), gene 100174814; assay: ATG_frER2_XSP2: Attagene TRANS-FACTORIAL Multi-Species (XSP2) HepG2 Assay for frog Estrogen Receptor (ER2) (AID 2283828)
# In short: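 Cells were transfected with reporter constructs under GAL4-UAS control, dosed with chemicals for 24 h, then lysed for RNA; the frog ER2-driven reporter mRNA was quantified by capillary electrophoresis of labeled PCR fragments, with activity fitted upward from DMSO.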
# [9] = molecular target: Peroxisome proliferator-activated receptor gamma (Homo sapiens) (UniProt P37231); assay: ATG_hPPARg_XSP2: Attagene TRANS-FACTORIAL Multi-Species (XSP2) HepG2 Assay for human Peroxisome Proliferator-activated Receptor gamma (PPARg) (AID 2283829);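 further: actives raise reporter mRNA above DMSO so AC50 reflects PPARg activation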
# In short: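 Human HepG2 cells carried transiently transfected Gal4 reporter units and were treated with chemical for 24 h alongside androgen-receptor stimulants (3 nM 6-alpha-fluorotestosterone, 1.5 nM norgestrel). Reporter transcripts were detected by RT-PCR with capillary electrophoresis, analysed in the positive direction against DMSO.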
# [10] = molecular target: Nuclear receptor subfamily 1 group I member 2 (Mus musculus) (UniProt O54915); assay: ATG_mPXR_XSP2: Attagene TRANS-FACTORIAL Multi-Species (XSP1) HepG2 Assay for mouse Pregnane X Receptor (PXR) (AID 2283831)
# In short: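 Fluorescence signals from capillary electrophoresis of RT-PCR-amplified reporter mRNA give the readout, gain-of-signal versus DMSO. Transfected HepG2 cells, 24 h dosing, medium contained 3 nM 6-alpha-fluorotestosterone and 1.5 nM norgestrel.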
# [11] = test system: zebrafish Peroxisome Proliferator-activated Receptor gamma (PPARg), gene 557037; assay: ATG_zfPPARg_XSP2: Attagene TRANS-FACTORIAL Multi-Species (XSP2) HepG2 Assay for zebrafish Peroxisome Proliferator-activated Receptor gamma (PPARg) (AID 2283833);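 further: reporter mRNA from a zebrafish PPARg GAL4 chimera measured by RT-PCR and capillary electrophoresis; actives increase reporter signal over DMSO so AC50 reflects activation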
# In short: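 HepG2, transient MRTU transfection, 24 h compound; zfPPARg-GAL4 reporter mRNA by RT-PCR + capillary electrophoresis; gain-of-signal vs DMSO.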
# [12] = test system: turtle Thyroid Hormone Receptor, alpha (TRa), gene 101949057; assay: ATG_trTRa_XSP2: Attagene TRANS-FACTORIAL Multi-Species (XSP1) HepG2 Assay for turtle Thyroid Hormone Receptor, alpha (TRa) (AID 2283834);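 further: hits raise reporter mRNA over the DMSO baseline so AC50 marks activators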
# In short: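 Multiplexed TRANS reporter assay; HepG2 carrying NR-Gal4 constructs treated 24 h. mRNA of the GAL4-UAS reporter quantified via labelled RT-PCR fragments on a genetic analyzer, vs DMSO negative control.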
# [13] = ATG_M_61_XSP2: Attagene TRANS-FACTORIAL Multi-Species (XSP2) HepG2 Assay for M61 Transcription Factor (Internal Marker) (AID 2283835; active means hit-call score of the fitted dose curve at least 0.9, where 1 is the maximum; inactive means score below 0.9;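 further: reporter mRNA of an internal background marker read by RT-PCR and capillary electrophoresis; active means a rise in signal above the DMSO baseline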)
# In short: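 Transient MRTU transfection of human HepG2; 24 h chemical dosing with 3 nM 6-alpha-fluorotestosterone + 1.5 nM norgestrel added for AR stimulation. RNA isolated, RT, PCR, FAM-labelled, HpaI cut, CE read. Positive direction vs DMSO.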
# [14] = molecular target: zebrafish Thyroid Hormone Receptor beta (TRb), thrb (gene 30607) (UniProt Q9PVE4); assay: ATG_zfTRb_XSP2: Attagene TRANS-FACTORIAL Multi-Species (XSP1) HepG2 Assay for zebrafish Thyroid Hormone Receptor beta (TRb) (AID 2283836)
# In short: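 Transfect HepG2 with multiple reporter transcription units, dose chemical, incubate 24 h. Isolate RNA, reverse-transcribe, amplify and fluorescently label reporter sequences, digest with HpaI, then resolve by capillary electrophoresis. Positive direction fitted against DMSO.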
# [15] = ATG_XTT_Cytotoxicity_XSP2: Cytotoxicity Assessment in the Attagene TRANS-FACTORIAL Multi-Species (XSP2) HepG2 Assay (AID 2283837)
# In short: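 XTT-based cell number read-out in human HepG2 liver cells carrying transfected reporter units, measured 24 h after chemical dosing. Activity is signal loss versus DMSO baseline.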
# [16] = molecular target: human Thyroid hormone Receptor alpha (TRa), THRA (gene 7067) (UniProt P10827); assay: ATG_hTRa_XSP2: Attagene TRANS-FACTORIAL Multi-Species (XSP2) HepG2 Assay for human Thyroid hormone Receptor alpha (TRa) (AID 2283838)
# In short: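 Reporter transcripts were read by RT-PCR with fluorescent primer extension, HpaI digestion and capillary electrophoresis. These came from HepG2 cells carrying multiplexed TRa-Gal4 TRANS constructs, harvested 24 hours after dosing. The medium also held 6-alpha-fluorotestosterone (3 nM) and norgestrel (1.5 nM), and increases were fitted against DMSO.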
# [17] = molecular target: frog Thyroid hormone Receptor alpha (TRa), thra-a (gene 397942) (UniProt P15204); assay: ATG_frTRa_XSP2: Attagene TRANS-FACTORIAL Multi-Species (XSP2) HepG2 Assay for frog Thyroid hormone Receptor alpha (TRa) (AID 2283839)
# In short: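 Chimeric frog TRα-GAL4 activity in human liver cells measures reporter transcript induction 24 h post-dose. Detection uses RT-PCR, HpaI-digested labelled products and fluorescence capillary electrophoresis; DMSO serves as negative control.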
# [18] = molecular target: human Thyroid hormone Receptor beta (TRb), THRB (gene 7068) (UniProt P10828); assay: ATG_hTRb_XSP2: Attagene TRANS-FACTORIAL Multi-Species (XSP2) HepG2 Assay for human Thyroid hormone Receptor beta (TRb) (AID 2283840);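 further: actives raise reporter mRNA so potency reflects agonist-like gain of signal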
# In short: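 Gain-of-signal reporter transcription, referenced to DMSO, was measured in transiently transfected HepG2 after 24 h exposure; labeled RT-PCR products were resolved by capillary electrophoresis. Assay medium included 3 nM 6-alpha-fluorotestosterone and 1.5 nM norgestrel.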
# [19] = molecular target: guinea pig Leukotriene D4 Receptor (LTD4), CYSLTR1 (gene 100135514) (UniProt Q2NNR5); assay: NVS_GPCR_gLTD4: NovaScreen (NVS) G Protein-Coupled Receptor Assay for guinea pig Leukotriene D4 Receptor (LTD4) (AID 2283248)
# In short: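 Guinea pig lung membrane preparation; bound radioligand measured by filter scintillation after 1 h, loss of signal versus DMSO marking displacement. Compounds tested at 25 uM in duplicate, hits retested to max 50 uM.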
# [20] = molecular target: human Neurokinin, NK2 Receptor, TACR2 (gene 6865) (UniProt P21452); assay: NVS_GPCR_hNK2: NovaScreen (NVS) G Protein-Coupled Receptor Assay for human Neurokinin, NK2 Receptor (AID 2283278);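 further: actives reduce bound radioligand signal relative to DMSO baseline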
# In short: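 Radioligand binding on membranes from CHO cells expressing receptor, filter-based scintillation read 4 h after dosing. Initial duplicate screen at 25 uM, actives in concentration series; loss of signal versus DMSO.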
# Nuclear receptor subfamily 1 group I member 2 (Mus musculus), sequence (O54915 whole entry, looked up): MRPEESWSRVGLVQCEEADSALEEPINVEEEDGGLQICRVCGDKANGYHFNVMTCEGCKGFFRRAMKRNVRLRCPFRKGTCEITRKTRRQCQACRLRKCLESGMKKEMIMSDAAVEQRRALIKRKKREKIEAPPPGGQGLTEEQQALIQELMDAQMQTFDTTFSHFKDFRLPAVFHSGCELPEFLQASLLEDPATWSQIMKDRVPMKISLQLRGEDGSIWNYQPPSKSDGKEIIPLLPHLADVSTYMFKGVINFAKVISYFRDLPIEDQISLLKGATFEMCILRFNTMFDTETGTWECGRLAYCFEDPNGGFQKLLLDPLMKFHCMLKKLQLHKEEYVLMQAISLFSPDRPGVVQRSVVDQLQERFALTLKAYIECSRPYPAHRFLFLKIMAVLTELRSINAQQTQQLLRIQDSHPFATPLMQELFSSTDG
# Peroxisome proliferator-activated receptor gamma (Homo sapiens), sequence (P37231 whole entry, looked up, the tested form may be a part): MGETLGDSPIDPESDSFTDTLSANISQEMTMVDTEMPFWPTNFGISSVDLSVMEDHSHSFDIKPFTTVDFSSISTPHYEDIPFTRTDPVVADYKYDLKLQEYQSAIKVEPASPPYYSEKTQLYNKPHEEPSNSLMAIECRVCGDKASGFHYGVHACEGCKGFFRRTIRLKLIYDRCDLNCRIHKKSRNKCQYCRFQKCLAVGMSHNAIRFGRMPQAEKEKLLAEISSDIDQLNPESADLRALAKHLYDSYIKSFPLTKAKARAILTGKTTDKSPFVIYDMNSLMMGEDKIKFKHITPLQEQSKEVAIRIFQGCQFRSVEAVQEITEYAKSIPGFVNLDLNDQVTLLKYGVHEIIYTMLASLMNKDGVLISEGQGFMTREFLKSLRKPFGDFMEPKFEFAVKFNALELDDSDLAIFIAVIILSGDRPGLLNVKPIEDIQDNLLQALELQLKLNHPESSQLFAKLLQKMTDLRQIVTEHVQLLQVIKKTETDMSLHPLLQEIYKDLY
# human Thyroid hormone Receptor beta (TRb), THRB (gene 7068), sequence (P10828 whole entry, looked up): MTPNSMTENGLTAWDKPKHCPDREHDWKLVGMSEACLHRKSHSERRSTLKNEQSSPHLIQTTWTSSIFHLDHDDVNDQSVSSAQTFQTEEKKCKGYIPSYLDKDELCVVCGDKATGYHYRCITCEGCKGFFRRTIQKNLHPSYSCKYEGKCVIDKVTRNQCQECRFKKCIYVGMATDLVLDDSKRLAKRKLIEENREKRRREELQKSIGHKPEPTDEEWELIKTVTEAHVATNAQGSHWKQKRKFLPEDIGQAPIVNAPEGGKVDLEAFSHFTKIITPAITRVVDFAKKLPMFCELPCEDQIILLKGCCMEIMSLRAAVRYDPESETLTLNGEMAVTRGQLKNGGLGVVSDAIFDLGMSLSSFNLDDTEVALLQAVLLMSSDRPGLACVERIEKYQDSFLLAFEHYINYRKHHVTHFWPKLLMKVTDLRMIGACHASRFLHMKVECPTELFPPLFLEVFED
# chicken Estrogen Receptor (ERa), ESR1 (gene 396099), sequence (P06212 whole entry, looked up, the tested form may be a part): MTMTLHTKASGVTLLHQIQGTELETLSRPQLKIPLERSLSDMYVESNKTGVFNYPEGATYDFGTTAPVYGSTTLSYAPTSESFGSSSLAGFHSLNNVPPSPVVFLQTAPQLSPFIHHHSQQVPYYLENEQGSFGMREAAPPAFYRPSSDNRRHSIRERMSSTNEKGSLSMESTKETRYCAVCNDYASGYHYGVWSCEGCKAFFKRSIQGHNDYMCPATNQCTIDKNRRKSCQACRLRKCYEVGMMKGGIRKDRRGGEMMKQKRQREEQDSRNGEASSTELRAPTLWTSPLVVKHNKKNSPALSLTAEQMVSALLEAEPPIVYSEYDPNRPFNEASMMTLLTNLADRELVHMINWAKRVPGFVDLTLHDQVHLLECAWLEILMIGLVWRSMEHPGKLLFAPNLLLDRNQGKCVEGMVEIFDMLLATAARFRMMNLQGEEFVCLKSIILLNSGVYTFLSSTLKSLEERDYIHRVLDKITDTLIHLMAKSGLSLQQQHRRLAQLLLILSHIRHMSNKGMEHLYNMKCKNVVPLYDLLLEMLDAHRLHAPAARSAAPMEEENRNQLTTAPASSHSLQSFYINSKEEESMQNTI
# Estrogen receptor beta (Homo sapiens), sequence (Q92731 whole entry, looked up, the tested form may be a part): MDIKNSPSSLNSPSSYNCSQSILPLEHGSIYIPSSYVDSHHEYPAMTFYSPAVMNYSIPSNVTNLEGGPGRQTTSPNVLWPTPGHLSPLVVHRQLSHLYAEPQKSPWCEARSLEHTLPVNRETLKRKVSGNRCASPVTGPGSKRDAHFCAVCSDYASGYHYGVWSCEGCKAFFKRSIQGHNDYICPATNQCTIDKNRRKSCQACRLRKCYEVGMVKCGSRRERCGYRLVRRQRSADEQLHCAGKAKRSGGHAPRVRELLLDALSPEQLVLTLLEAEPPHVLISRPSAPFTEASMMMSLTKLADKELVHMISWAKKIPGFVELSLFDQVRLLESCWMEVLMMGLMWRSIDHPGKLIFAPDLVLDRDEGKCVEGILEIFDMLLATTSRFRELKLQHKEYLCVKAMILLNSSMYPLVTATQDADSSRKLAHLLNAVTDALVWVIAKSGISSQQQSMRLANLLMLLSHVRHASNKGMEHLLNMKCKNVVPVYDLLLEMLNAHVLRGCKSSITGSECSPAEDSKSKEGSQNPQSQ
# human Thyroid hormone Receptor alpha (TRa), THRA (gene 7067), sequence (P10827 whole entry, looked up, the tested form may be a part): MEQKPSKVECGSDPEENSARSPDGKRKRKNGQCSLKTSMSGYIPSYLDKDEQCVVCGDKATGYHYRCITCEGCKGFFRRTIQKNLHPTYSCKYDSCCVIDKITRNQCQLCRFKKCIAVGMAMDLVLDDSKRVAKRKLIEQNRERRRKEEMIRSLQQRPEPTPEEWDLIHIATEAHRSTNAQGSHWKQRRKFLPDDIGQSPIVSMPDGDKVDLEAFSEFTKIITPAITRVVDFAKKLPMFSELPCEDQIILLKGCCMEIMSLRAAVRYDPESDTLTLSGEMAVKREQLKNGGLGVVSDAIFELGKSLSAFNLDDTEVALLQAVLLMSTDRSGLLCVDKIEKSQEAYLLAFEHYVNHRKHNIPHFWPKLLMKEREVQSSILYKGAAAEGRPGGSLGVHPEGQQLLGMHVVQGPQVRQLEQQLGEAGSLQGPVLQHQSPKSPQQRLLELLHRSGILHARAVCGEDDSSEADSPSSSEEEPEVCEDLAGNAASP
# zebrafish Estrogen Receptor (ER1), esr1 (gene 259252), sequence (P57717 whole entry, looked up, the tested form may be a part): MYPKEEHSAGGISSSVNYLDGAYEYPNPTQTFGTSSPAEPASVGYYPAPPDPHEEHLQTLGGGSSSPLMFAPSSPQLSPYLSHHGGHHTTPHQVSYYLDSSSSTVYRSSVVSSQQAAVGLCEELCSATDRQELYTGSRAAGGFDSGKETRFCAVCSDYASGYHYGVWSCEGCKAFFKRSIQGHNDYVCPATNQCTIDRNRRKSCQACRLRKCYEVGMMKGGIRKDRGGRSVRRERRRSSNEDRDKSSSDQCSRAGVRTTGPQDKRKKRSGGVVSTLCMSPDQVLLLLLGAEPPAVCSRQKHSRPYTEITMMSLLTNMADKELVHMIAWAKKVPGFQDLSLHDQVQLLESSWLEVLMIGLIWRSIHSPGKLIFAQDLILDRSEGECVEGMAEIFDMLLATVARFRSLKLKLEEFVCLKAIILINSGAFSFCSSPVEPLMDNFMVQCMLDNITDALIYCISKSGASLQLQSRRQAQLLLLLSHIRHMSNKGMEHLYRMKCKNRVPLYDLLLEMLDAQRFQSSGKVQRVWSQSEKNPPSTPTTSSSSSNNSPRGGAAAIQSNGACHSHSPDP
# human Neurokinin, NK2 Receptor, TACR2 (gene 6865), sequence (P21452 whole entry, looked up): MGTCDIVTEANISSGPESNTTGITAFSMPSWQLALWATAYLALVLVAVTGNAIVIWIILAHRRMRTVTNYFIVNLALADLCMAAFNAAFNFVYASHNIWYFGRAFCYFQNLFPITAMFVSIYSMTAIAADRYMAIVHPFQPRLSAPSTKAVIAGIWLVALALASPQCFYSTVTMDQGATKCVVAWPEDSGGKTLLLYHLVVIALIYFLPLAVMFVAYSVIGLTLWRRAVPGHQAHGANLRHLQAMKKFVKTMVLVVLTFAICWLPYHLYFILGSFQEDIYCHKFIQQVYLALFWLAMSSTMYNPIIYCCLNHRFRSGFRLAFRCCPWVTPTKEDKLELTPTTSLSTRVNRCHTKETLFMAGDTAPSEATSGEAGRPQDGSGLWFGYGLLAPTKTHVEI
# guinea pig Leukotriene D4 Receptor (LTD4), CYSLTR1 (gene 100135514), sequence (Q2NNR5 whole entry, looked up): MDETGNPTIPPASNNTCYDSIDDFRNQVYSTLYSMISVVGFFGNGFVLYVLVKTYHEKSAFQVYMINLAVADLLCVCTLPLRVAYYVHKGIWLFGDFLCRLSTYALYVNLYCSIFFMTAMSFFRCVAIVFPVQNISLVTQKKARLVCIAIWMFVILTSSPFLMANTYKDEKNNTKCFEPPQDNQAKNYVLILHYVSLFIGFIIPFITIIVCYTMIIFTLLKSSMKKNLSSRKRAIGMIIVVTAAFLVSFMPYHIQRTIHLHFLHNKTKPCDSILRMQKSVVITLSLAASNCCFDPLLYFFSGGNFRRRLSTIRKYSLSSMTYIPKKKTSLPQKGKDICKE
# frog Thyroid hormone Receptor alpha (TRa), thra-a (gene 397942), sequence (P15204 whole entry, looked up, the tested form may be a part): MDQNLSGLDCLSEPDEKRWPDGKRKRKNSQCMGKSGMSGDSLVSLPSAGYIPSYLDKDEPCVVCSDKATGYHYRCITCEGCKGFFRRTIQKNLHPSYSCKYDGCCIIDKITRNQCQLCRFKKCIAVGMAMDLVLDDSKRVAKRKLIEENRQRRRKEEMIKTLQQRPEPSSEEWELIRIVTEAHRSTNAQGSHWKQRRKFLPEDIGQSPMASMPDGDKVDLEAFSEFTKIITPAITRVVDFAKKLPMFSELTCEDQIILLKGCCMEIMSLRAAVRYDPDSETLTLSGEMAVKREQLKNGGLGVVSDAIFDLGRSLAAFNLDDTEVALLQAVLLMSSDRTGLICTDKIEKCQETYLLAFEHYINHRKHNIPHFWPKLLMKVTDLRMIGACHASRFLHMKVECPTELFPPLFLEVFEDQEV
Structure (SMILES),AC50 [1],outcome [2],AC50 [3],AC50 [4],AC50 [5],AC50 [6],AC50 [7],AC50 [8],AC50 [9],outcome [10],outcome [11],outcome [12],outcome [13],outcome [14],outcome [15],outcome [16],outcome [17],outcome [18],outcome [19],AC50 [20]
Cc1cc(O)cc(C)c1Cl,7.77 µM (active) and 7.9 µM (active),inactive,76 µM (active) and 29.7 µM (active),24.2 µM (active) and 31.7 µM (active),100 µM (active) and 23.8 µM (active),66.8 µM (active) and 26.3 µM (active),68.1 µM (active) and 34.5 µM (active),29.3 µM (active) and 19.5 µM (active),48.2 µM (active) and 63.3 µM (active),inactive,inactive,inactive,inactive,inactive,inactive,inactive,inactive,inactive,–,–
CCCCCCCCCCCCCCCCCC[N+](C)(C)C,–,–,–,–,–,–,–,–,–,–,–,–,–,–,–,–,–,–,inactive,4.53 µM (active)
